{
  "source": "the supplement of paper PMC8728848",
  "binders": {"B1": {"name": "MIC1 (Toxoplasma gondii), O00834 (protein)", "chain": "MGQALFLTVLLPVLFGVGPEAYGEASHSHSPASGRYIQQMLDQRCQEIAAELCQSGLRKMCVPSSRIVARNAVGITHQNTLQWRCFDTASLLESNQENNGVNCVDDCGHTIPCPGGVHRQNSNHATRHEILSKLVEEGVQRFCSPYQASANKYCNDKFPGTIARRSKGFGNNVEVAWRCYEKASLLYSVYAECASNCGTTWYCPGGRRGTSTELDKRHYTEEEGIRQAIGSVDSPCSEVEVCLPKDENPPLCLDESGQISRTGGGPPSQPPEMQQPADRSDERGGGKEQSPGGEAQPDHPTKGGNIDLPEKSTSPEKTPKTEIHGDSTKATLEEGQQLTLTFISTKLDVAVGSCHSLVANFLDGFLKFQTGSNSAFDVVEVEEPAGPAVLTIGLGHKGRLAVVLDYTRLNAALGSAAYVVEDSGCSSSEEVSFQGVGSGATLVVTTLGESPTAVSA"}},
  "assay_in_all_cases": "glycan array binding signal (z-score within array); higher = stronger binding",
  "conditions_in_all_cases": "glycan notation: IUPAC condensed, linker removed",
  "key": {"[1]": {"target": "Fuc(a1-2)Gal(b1-3)GalNAc(b1-4)[Neu5Ac(a2-3)]Gal(b1-4)Glc", "method_in_brief": "(§1)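 Arrays were curated from the Consortium for Functional Glycomics database, 3228 in total, and kept only where the protein sequence was available. Binding is expressed as a within-array Z-score. This score was averaged across arrays of the same protein sequence at different concentrations or buffers and across linkers, and negative values can be read as non-binding.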"}, "[2]": {"target": "Fuc(a1-2)Gal(b1-4)[Fuc(a1-3)]GlcNAc", "method_in_brief": "as §1"}, "[3]": {"target": "Fuc(a1-2)Gal(b1-4)[Fuc(a1-3)]GlcNAc(b1-3)Gal(b1-4)[Fuc(a1-3)]GlcNAc", "method_in_brief": "as §1"}, "[4]": {"target": "Fuc(a1-3)[Gal3S(b1-4)]GlcNAc", "method_in_brief": "as §1"}, "[5]": {"target": "Fuc(a1-3)[Gal3S(b1-4)]GlcNAc6S", "method_in_brief": "as §1"}, "[6]": {"target": "Gal(a1-3)Gal(b1-3)GlcNAc", "method_in_brief": "as §1"}, "[7]": {"target": "Gal(a1-3)Gal(b1-4)[Fuc(a1-3)]GlcNAc", "method_in_brief": "as §1"}, "[8]": {"target": "Gal(a1-3)GalNAc", "method_in_brief": "as §1"}, "[9]": {"target": "Gal3S(b1-4)Glc", "method_in_brief": "as §1"}, "[10]": {"target": "Gal3S6S(b1-4)GlcNAc", "method_in_brief": "as §1"}, "[11]": {"target": "Gal4S6S(b1-4)GlcNAc", "method_in_brief": "as §1"}, "[12]": {"target": "GlcNAc3Prop(b1-4)GlcNAc", "method_in_brief": "as §1"}, "[13]": {"target": "Kdn(a2-3)Gal(b1-4)GlcNAc", "method_in_brief": "as §1"}, "[14]": {"target": "Man(a1-2)Man(a1-3)[Man(a1-2)Man(a1-6)]Man(a1-6)[Man(a1-2)Man(a1-2)Man(a1-3)]Man", "method_in_brief": "as §1"}, "[15]": {"target": "Neu5Ac(a2-3)Gal", "method_in_brief": "as §1"}, "[16]": {"target": "Neu5Ac(a2-3)Gal(b1-3)GalNAc(b1-4)[Neu5Ac(a2-3)]Gal(b1-4)Glc", "method_in_brief": "as §1"}, "[17]": {"target": "Neu5Ac(a2-3)Gal(b1-3)GlcNAc6S", "method_in_brief": "as §1"}, "[18]": {"target": "Neu5Ac(a2-3)Gal(b1-3)[Neu5Ac(a2-3)Gal(b1-4)]GlcNAc", "method_in_brief": "as §1"}, "[19]": {"target": "Neu5Ac(a2-3)Gal(b1-4)GlcNAc(b1-2)Man(a1-3)[GlcNAc(b1-2)Man(b1-4)GlcNAc(b1-2)Man(a1-6)]Man(b1-4)GlcNAc(b1-4)GlcNAc", "method_in_brief": "as §1"}, "[20]": {"target": "Neu5Ac(a2-3)Gal(b1-4)GlcNAc6S", "method_in_brief": "as §1"}, "[21]": {"target": "Neu5Ac(a2-3)Gal6S(b1-4)[Fuc(a1-3)]GlcNAc", "method_in_brief": "as §1"}, "[22]": {"target": "Neu5Ac(a2-3)[GalNAc(b1-4)]Gal(b1-4)GlcNAc", "method_in_brief": "as §1"}, "[23]": {"target": "Neu5Ac(a2-3)[Neu5Ac(a2-6)]GalNAc", "method_in_brief": "as §1"}, "[24]": {"target": "Neu5Ac(a2-6)Gal(b1-4)GlcNAc(b1-3)Gal(b1-4)[Fuc(a1-3)]GlcNAc(b1-3)Gal(b1-4)[Fuc(a1-3)]GlcNAc", "method_in_brief": "as §1"}, "[25]": {"target": "Neu5Ac(a2-6)GalNAc(b1-4)GlcNAc", "method_in_brief": "as §1"}, "[26]": {"target": "Neu5Ac9Ac(a2-6)Gal(b1-4)GlcNAc", "method_in_brief": "as §1"}, "[27]": {"target": "Neu5Gc(a2-3)Gal(b1-4)GlcNAc", "method_in_brief": "as §1"}},
  "note": "Shown is part of a subset that was picked to be rich in the strongest signals.",
  "data": [
    {"binder": "B1", "values": [
      {"measurement": "glycan array binding signal (z-score)", "setting": "[1]", "result": -0.232},
      {"measurement": "glycan array binding signal (z-score)", "setting": "[2]", "result": -0.213},
      {"measurement": "glycan array binding signal (z-score)", "setting": "[3]", "result": -0.138},
      {"measurement": "glycan array binding signal (z-score)", "setting": "[4]", "result": -0.041},
      {"measurement": "glycan array binding signal (z-score)", "setting": "[5]", "result": -0.233},
      {"measurement": "glycan array binding signal (z-score)", "setting": "[6]", "result": -0.059},
      {"measurement": "glycan array binding signal (z-score)", "setting": "[7]", "result": -0.014},
      {"measurement": "glycan array binding signal (z-score)", "setting": "[8]", "result": -0.139},
      {"measurement": "glycan array binding signal (z-score)", "setting": "[9]", "result": -0.149},
      {"measurement": "glycan array binding signal (z-score)", "setting": "[10]", "result": -0.228},
      {"measurement": "glycan array binding signal (z-score)", "setting": "[11]", "result": -0.218},
      {"measurement": "glycan array binding signal (z-score)", "setting": "[12]", "result": -0.196},
      {"measurement": "glycan array binding signal (z-score)", "setting": "[13]", "result": -0.256},
      {"measurement": "glycan array binding signal (z-score)", "setting": "[14]", "result": -0.307},
      {"measurement": "glycan array binding signal (z-score)", "setting": "[15]", "result": -0.068},
      {"measurement": "glycan array binding signal (z-score)", "setting": "[16]", "result": -0.19},
      {"measurement": "glycan array binding signal (z-score)", "setting": "[17]", "result": 0.131},
      {"measurement": "glycan array binding signal (z-score)", "setting": "[18]", "result": 4.31},
      {"measurement": "glycan array binding signal (z-score)", "setting": "[19]", "result": 3.01},
      {"measurement": "glycan array binding signal (z-score)", "setting": "[20]", "result": 6.25},
      {"measurement": "glycan array binding signal (z-score)", "setting": "[21]", "result": -0.178},
      {"measurement": "glycan array binding signal (z-score)", "setting": "[22]", "result": 5.43},
      {"measurement": "glycan array binding signal (z-score)", "setting": "[23]", "result": -0.313},
      {"measurement": "glycan array binding signal (z-score)", "setting": "[24]", "result": -0.268},
      {"measurement": "glycan array binding signal (z-score)", "setting": "[25]", "result": -0.152},
      {"measurement": "glycan array binding signal (z-score)", "setting": "[26]", "result": -0.294},
      {"measurement": "glycan array binding signal (z-score)", "setting": "[27]", "result": 9.71}
    ]}
  ]
}
